Molecules are shown by their SMILES. “And” between values parts separate entries of the source, which are not always exact repeats. Equal values may be shown once. Unmarked numbers belong to inactive results. Results filed as inconclusive are left out. The source made the active and inactive calls. Unless noted, calls come from the whole dose curve; as a rule, active = well fitted curve in the direction sought with a large enough effect in the repeat runs; inconclusive = weak or mixed curves; inactive = no such curve, though single readings can be large; an effect the other way counts as inactive or inconclusive.

Test [1] can be described thus: Human pregnane X receptor (PXR) small molecule agonists, qHTS cell viability counter screen (AID 1346977). Note: nearly all actives have a fitted effect of over 50% in size. Note: potency is the fitted concentration of half-maximal effect. In outline:
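HepG2 cells stably carrying the PXR-Luc reporter are cultured with 5% charcoal-stripped FBS and treated with compounds for 24hr. CellTiter-Fluor is added at 23hr and fluorescence is read after 1hr.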
A general note: qHTS replaces the single test concentration by a dilution series.

A short description of test [2]: Caspase-3/7 induction in HepG2 cells by small molecules, qHTS assay (AID 1346978). Note: nearly all actives have a fitted effect of over 15% in size. Note: potency is the fitted concentration of half-maximal effect. The method in brief: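 Wild-type HepG2 cells, 2,000/well, settled 5 hr at 37 C and 5% CO2, then compound-treated for 17 hr; caspase-3/7 activity read by luminescent Caspase-Glo 3/7 after 30 min at room temperature.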
Test [3] can be described thus: Caspase-3/7 induction in CHO-K1 cells by small molecules, qHTS cell viability counter screen (AID 1346979). Note: nearly all actives have a fitted effect of over 35% in size. Note: potency is the fitted concentration of half-maximal effect. The method in brief: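 Seeding: 1,500 CHO-K1 cells/well. Rest: 5hr, 37C. Treatment: compounds in DMSO, 16hr. Read: CellTiter-Fluor, 1hr, fluorescence.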
Test [4] in a line: Caspase-3/7 induction in CHO-K1 cells by small molecules, qHTS assay (AID 1346980). Note: nearly all actives have a fitted effect of over 15% in size. Note: potency is the fitted concentration of half-maximal effect. In outline: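 Wild-type CHO-K1 cells exposed to compounds for 17hr at 37 C, 5% CO2. Caspase-3/7 activity then measured by Caspase-Glo 3/7 luminescence after 30min at room temperature.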
The nature of test [5]: Caspase-3/7 induction in HepG2 cells by small molecules, qHTS cell viability counter screen (AID 1346981). Note: nearly all actives have a fitted effect of over 30% in size. Note: potency is the fitted concentration of half-maximal effect. In outline:
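Steps: seed 2,000 HepG2 cells per well; incubate 5 hr at 37 C; pin-add compounds in DMSO; incubate 16 hr; add CellTiter-Fluor; after 1 hr at 37 C and 5% CO2, read fluorescence.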

Test [6] addresses Nuclear receptor subfamily 1 group I member 2 (Homo sapiens) (UniProt O75469). In words: Human pregnane X receptor (PXR) small molecule agonists, qHTS assay (AID 1346982). Note: nearly all actives have a fitted effect of over 35% in size. Note: potency is the fitted concentration of half-maximal effect. In outline: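 Agonist mode qHTS: PXR-Luc HepG2 cells plated 5 hr before DMSO-dissolved compounds were pinned in, cultured 24 hr at 37 C, 5% CO2; ONE-Glo luminescence readout.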
Test [7] concerns the target Nuclear receptor subfamily 1 group I member 2 (Rattus norvegicus) (UniProt Q9R1A7). In words: Rat pregnane X receptor (rPXR) activation by small molecules, qHTS assay (AID 1346983). Note: nearly all actives have a fitted effect of over 20% in size. To be noted: rPXR luciferase reporter cells, One-Glo luminescence, 24 h; max activation: active compounds read high. In outline: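 Cell-based rPXR activation assay: rPXR cells, 2,000 per well, rested 5hr at 37 C, then exposed to compounds in DMSO for 24 hr at 37 C. Luciferase activity read by One-Glo luminescence after 30 min at room temperature.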

Test [8] deals with Nuclear receptor subfamily 1 group I member 2 (Homo sapiens) (UniProt O75469). In words: CYP3A4 induction through human pregnane X receptor (PXR) by small molecules, qHTS assay (AID 1346984). Note: nearly all actives have a fitted effect of over 40% in size. The method in brief:
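Steps: seed DPX-2 cells, 5 hr at 37C; pin-transfer compounds; 24 hr at 37C; add Luciferin-IPA (3uM final), 3 hr at 37C; add One-Glo, 30 min RT; read luminescence.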

Test [9] shares this target. The test can be described thus: Human pregnane X receptor (PXR) activation by small molecules, qHTS assay (AID 1346985). Note: nearly all actives have a fitted effect of over 40% in size. In outline:
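DPX-2 cells (HepG2 co-transfected with a PXR response element and a CYP3A4-promoter luciferase construct) were seeded at 2,000 per well, rested 5 hr at 37C, then exposed to DMSO-dissolved compounds for 24 hr. Activation was read as luciferase luminescence.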

For test [10], the target named is Acetylcholinesterase (Homo sapiens) (UniProt P22303). In words: Acetylcholinesterase (AChE) small molecule antagonists: colormetric cell-based qHTS assay (AID 1347395; calls by dose curve; note: nearly all actives have a fitted effect of over 30% in size). In outline:
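Quantitative HTS in attached SH-SY5Y cells: 30 min compound exposure, then 90 min with acetylthiocholine and DTNB at 37 C; colour from thiocholine reports AChE activity.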

For test [11] the target is unchanged. The test can be described thus: Acetylcholinesterase (AChE) small molecule antagonists: enzyme-based qHTS assay (AID 1347397; calls by dose curve; note: nearly all actives have a fitted effect of over 55% in size). To be noted: Potency: AChE enzyme activity inhibition. In outline:
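Recombinant human AChE (50 mU/mL) preincubated with compound 30 min at room temperature; acetylthiocholine plus DTNB then added, and thiocholine formation read colorimetrically after 10 min at room temperature. DMSO served as vehicle control.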

The target is the same in test [12]. In words: Acetylcholinesterase (AChE) small molecule antagonists: fluorescence cell-based qHTS assay (AID 1347398; calls by dose curve; note: nearly all actives have a fitted effect of over 50% in size). To be noted: Potency: AChE activity. The method in brief: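 SH-SY5Y cells (2000/well), attached overnight, incubated with compound 30 min at 37 C. Acetylthiocholine plus Thiolite Green then added for 40 min at room temperature. Thiocholine fluorescence (Ex/Em 490/520 nm) reports cellular AChE activity.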

Test [13] has the same target. In words: Acetylcholinesterase (AChE) small molecule antagonists: enzyme-based qHTS assay with human liver microsomes (AID 1347399; calls by dose curve; note: nearly all actives have a fitted effect of over 60% in size). The settings on record: Potency: qHTS inhibition. In outline: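 Recombinant human AChE (50 mU/mL in the enzyme mix) and human liver microsomes (0.25 mg/mL final) were preincubated with compound and NADPH (0.25 mg/mL final) for 30 min at 37 C. Acetylthiocholine/DTNB was then added; thiocholine was read colorimetrically after 10 min at room temperature.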

For test [14], the target named is Cytochrome P450 2D6 (Homo sapiens) (UniProt P10635). In words: Cytochrome P450 Family 2 Subfamily D Member 6 (CYP2D6) small molecule antagonists: luciferase reporter qHTS assay (AID 1671196). Note: nearly all actives have a fitted effect of over 50% in size. Note: potency is the fitted concentration of half-maximal effect. In outline: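 P450-Glo format: CYP2D6 converts a proluciferin substrate to luciferin in an NADPH-driven reaction lasting 1 h at room temperature. Light output, proportional to CYP2D6 activity, reflects interference by test chemicals.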
Chain of Cytochrome P450 2D6 (Homo sapiens) (P10635 whole entry, looked up): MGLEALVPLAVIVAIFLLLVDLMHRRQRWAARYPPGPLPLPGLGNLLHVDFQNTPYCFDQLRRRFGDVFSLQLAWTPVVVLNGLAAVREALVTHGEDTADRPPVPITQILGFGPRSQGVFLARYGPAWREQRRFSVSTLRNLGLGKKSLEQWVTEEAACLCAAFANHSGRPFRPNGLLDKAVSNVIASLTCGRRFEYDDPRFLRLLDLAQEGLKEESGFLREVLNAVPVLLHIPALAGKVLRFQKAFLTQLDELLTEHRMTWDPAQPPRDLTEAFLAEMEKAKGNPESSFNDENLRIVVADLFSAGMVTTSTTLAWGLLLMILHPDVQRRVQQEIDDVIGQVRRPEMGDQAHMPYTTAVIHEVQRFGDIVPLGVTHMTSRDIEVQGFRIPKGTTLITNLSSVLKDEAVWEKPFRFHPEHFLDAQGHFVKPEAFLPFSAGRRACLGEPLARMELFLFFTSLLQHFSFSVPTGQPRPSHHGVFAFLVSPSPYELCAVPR
(A reporter such as luciferase makes a cellular process visible.)

The target of test [15] is Cytochrome P450 2C19 (Homo sapiens) (UniProt P33261). The test can be described thus: Cytochrome P450 Family 2 Subfamily C Member 19 (CYP2C19) small molecule antagonists: luciferase reporter qHTS assay (AID 1671197). Note: nearly all actives have a fitted effect of over 65% in size. Note: potency is the fitted concentration of half-maximal effect. The method in brief:
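Light output is proportional to CYP2C19 activity: proluciferin substrate is converted to luciferin, then detected by a luciferin detection reagent that also stops the 1 h, 37C NADPH-driven reaction. Ketoconazole serves as positive control.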

For test [16], the target named is Cytochrome P450 2C9 (Homo sapiens) (UniProt P11712). In words: Cytochrome P450 Family 2 Subfamily C Member 9 (CYP2C9) small molecule antagonists: luciferase reporter qHTS assay (AID 1671198). Note: nearly all actives have a fitted effect of over 50% in size. Note: potency is the fitted concentration of half-maximal effect. The method in brief: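 P450-Glo proluciferin substrate with CYP2C9 enzyme; 10 min RT preincubation, then NADPH regeneration 1 h at 37C; luciferin detection reagent 20 min RT, luminescence in relative luminescence units.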

The target in test [17] is Voltage-gated inwardly rectifying potassium channel KCNH2 (Homo sapiens) (UniProt Q12809). The test can be described thus: Human Ether-a-go-go-Related Gene (hERG) channel small molecule antagonists: fluorescence cell-based qHTS assay (AID 1671200). Note: nearly all actives have a fitted effect of over 50% in size. Note: potency is the fitted concentration of half-maximal effect. The method in brief: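 First, 1000 cells per well are seeded and cultured overnight at 37 C. Next, FluxOR II dye is loaded for 1 h at room temperature, protected from light. After 10 more minutes, stimulus is added and fluorescence is read.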
Chain of Voltage-gated inwardly rectifying potassium channel KCNH2 (Homo sapiens) (Q12809 whole entry, looked up): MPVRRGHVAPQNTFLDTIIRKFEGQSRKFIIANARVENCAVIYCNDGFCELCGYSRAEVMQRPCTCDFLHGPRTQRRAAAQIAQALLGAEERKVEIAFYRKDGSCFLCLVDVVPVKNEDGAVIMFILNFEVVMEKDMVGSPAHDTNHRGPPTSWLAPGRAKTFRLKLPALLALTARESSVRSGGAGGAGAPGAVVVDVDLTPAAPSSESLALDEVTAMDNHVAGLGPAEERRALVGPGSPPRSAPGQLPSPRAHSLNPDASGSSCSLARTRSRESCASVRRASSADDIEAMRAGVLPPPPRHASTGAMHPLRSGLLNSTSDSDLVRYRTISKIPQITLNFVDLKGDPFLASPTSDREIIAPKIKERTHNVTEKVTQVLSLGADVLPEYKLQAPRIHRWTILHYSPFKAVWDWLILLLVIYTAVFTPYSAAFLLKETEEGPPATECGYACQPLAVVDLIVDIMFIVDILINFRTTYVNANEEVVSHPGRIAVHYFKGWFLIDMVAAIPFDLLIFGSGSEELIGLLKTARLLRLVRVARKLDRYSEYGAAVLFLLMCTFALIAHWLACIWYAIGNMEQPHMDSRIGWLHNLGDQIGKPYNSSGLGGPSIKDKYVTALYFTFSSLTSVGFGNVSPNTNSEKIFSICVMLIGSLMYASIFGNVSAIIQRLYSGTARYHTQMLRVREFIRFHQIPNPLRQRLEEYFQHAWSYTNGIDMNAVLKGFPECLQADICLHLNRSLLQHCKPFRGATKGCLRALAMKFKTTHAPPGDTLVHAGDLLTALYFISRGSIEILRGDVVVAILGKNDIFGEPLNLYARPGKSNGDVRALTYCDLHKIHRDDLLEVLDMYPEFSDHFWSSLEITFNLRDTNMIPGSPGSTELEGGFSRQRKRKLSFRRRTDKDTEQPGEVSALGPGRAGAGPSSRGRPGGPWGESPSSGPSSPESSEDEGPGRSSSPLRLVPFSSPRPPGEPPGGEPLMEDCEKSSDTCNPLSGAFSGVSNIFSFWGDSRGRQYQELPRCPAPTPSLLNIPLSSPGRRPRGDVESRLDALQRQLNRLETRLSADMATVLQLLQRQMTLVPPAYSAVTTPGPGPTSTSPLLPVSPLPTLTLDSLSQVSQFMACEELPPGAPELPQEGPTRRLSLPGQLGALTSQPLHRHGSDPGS
In general terms: hERG is a cardiac potassium channel; its block is linked to QT prolongation.

The target of test [18] is Cytochrome P450 3A4 (Homo sapiens) (UniProt P08684). The test can be described thus: Cytochrome P450 Family 3 Subfamily A Member 4 (CYP3A4) small molecule antagonists: luciferase reporter qHTS assay (AID 1671201). Note: nearly all actives have a fitted effect of over 50% in size. Note: potency is the fitted concentration of half-maximal effect. In outline:
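Enzyme and proluciferin substrate are mixed with test chemicals for 10 min, then NADPH regeneration system drives turnover for 1 h at room temperature. A detection reagent halts the reaction; luminescence after 20 min gives relative activity.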

Test [19] addresses Cytochrome P450 1A2 (Homo sapiens) (UniProt P05177). The test can be described thus: Cytochrome P450 Family 1 Subfamily A Member 2 (CYP1A2) small molecule antagonists: luciferase reporter qHTS assay (AID 1671199). Note: nearly all actives have a fitted effect of over 50% in size. Note: potency is the fitted concentration of half-maximal effect. In outline:
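Inhibition of CYP1A2 conversion of proluciferin to luciferin, detected by luminescence. Reaction run 1 h at room temperature with NADPH regeneration after brief compound preincubation.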
% is set by controls: 0 for no effect and ±100 for the full control effect.

Chain of Nuclear receptor subfamily 1 group I member 2 (Homo sapiens) (O75469 whole entry, looked up): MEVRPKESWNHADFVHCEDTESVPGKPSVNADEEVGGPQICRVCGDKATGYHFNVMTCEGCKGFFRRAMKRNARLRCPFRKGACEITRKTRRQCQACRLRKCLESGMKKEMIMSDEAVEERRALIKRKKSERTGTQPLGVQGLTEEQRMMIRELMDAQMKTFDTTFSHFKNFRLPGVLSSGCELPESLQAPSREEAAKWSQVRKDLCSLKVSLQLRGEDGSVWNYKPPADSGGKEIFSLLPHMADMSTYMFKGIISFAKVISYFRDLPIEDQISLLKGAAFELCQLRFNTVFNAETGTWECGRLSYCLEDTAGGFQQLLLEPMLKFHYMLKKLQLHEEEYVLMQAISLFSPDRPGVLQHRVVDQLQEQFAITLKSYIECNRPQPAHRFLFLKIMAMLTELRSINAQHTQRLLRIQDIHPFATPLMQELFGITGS
Chain of Acetylcholinesterase (Homo sapiens) (P22303 whole entry, looked up): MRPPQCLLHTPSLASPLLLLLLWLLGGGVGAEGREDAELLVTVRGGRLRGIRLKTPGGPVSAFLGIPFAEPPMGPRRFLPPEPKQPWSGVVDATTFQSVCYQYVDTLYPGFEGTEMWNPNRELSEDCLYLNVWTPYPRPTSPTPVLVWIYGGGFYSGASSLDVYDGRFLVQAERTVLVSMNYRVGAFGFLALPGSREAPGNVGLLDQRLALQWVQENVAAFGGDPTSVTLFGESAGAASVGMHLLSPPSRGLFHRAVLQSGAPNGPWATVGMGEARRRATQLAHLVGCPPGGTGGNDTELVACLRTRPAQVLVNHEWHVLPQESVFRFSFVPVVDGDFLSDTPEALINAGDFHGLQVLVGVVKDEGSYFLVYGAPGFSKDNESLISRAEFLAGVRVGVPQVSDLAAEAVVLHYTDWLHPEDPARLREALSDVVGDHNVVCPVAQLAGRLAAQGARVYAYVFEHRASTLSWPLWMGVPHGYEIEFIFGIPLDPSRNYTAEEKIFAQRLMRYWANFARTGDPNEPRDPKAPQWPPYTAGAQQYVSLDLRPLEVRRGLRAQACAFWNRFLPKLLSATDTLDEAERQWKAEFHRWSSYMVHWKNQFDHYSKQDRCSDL
Chain of Cytochrome P450 3A4 (Homo sapiens) (P08684 whole entry, looked up): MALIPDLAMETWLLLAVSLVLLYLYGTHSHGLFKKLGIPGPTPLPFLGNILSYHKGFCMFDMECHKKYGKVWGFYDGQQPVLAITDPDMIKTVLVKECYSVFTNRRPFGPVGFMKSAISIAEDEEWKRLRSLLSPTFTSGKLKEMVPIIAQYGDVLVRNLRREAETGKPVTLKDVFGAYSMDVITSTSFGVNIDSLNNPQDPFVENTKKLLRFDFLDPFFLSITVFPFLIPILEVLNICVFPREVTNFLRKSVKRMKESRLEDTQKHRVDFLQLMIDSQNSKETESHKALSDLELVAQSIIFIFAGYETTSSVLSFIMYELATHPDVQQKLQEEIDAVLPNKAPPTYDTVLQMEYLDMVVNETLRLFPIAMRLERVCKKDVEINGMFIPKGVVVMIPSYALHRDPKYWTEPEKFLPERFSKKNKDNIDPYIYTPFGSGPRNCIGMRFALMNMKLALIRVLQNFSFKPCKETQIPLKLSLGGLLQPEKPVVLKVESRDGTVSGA
Chain of Cytochrome P450 1A2 (Homo sapiens) (P05177 whole entry, looked up): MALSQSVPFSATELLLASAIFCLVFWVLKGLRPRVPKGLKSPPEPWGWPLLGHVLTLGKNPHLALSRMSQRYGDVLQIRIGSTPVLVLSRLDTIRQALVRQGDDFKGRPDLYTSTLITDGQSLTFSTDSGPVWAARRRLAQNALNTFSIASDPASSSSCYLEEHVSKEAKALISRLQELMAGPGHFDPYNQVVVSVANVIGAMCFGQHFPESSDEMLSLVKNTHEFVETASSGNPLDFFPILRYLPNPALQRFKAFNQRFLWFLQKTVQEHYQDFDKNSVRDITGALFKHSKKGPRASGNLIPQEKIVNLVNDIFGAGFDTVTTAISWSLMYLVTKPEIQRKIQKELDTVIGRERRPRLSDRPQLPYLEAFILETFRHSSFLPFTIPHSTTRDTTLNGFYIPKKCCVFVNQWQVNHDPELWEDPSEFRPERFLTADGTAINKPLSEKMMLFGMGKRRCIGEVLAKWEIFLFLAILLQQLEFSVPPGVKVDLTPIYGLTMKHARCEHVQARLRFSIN
Chain of Nuclear receptor subfamily 1 group I member 2 (Rattus norvegicus) (Q9R1A7 whole entry, looked up): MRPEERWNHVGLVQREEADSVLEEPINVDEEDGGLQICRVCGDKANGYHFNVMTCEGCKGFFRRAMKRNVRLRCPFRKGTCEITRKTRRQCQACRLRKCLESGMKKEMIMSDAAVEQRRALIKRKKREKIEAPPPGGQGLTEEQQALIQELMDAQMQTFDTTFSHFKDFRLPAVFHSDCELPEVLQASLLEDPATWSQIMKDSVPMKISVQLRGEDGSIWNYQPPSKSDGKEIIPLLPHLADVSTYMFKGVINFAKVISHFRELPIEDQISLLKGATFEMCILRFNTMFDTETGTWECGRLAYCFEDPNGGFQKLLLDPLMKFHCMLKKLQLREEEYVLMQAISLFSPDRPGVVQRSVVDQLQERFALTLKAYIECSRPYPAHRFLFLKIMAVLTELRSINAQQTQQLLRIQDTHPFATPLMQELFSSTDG
Chain of Cytochrome P450 2C19 (Homo sapiens) (P33261 whole entry, looked up): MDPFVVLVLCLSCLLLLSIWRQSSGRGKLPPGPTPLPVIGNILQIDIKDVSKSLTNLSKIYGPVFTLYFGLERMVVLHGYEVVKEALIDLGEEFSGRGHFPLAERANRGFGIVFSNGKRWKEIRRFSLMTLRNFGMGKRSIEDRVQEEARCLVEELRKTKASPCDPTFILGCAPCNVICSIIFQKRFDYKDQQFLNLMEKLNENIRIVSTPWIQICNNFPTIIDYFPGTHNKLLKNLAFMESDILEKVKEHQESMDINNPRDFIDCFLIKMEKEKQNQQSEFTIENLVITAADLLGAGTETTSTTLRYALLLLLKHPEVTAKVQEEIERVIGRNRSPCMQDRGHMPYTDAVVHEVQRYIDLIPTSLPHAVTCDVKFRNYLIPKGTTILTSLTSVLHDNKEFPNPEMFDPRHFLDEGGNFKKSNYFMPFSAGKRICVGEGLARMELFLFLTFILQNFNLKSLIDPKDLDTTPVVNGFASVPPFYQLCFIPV

In the case of `COc1c2c(cc3c1OCO3)CCN(C)C2`, the Potency entry in [1], in test [2], in test [3], in test [4], in test [5] and in test [6] was “inactive” each time. In addition, the Potency result in test [8], in [9], in test [10], in test [11], in [12] and in [13] was “inactive” throughout. The Potency result in [15], in test [16], in test [17] and in test [18] was “inactive” throughout. The max activation in test [7] was -1.49%. Moreover, the Potency in test [14] was 4.36 µM (active).
Regarding `CC(=O)[O][Pb]([c]1ccccc1)([c]1ccccc1)[c]1ccccc1`, the Potency in test [1] was 4.33 µM (active); in [2] it was 2.43 µM (active); in test [3] it was 386 nM (active); in test [4], 0.486 µM (active); in test [5], 10.9 µM (active); in [14] it was 22.4 µM (active). For the same compound, the Potency in [15] was 8.94 µM (active); in test [16], 3.17 µM (active); in test [19], 39.9 µM (active); in test [18] it was 10 µM (active). In addition, the Potency entry in test [6], in test [10], in test [11], in [12] and in test [13] was “inactive” each time.
Regarding `O=S(=O)(NS(=O)(=O)C(F)(F)F)C(F)(F)F`, the Potency in test [1] is 60.9 µM (active); in [3], 48400 nM (active); in test [6], 60.9 µM (active); in test [14], 0.447 µM (active); in test [15], 39.8 µM (active); in [16], 6.31 µM (active). In addition, the Potency in test [19] was 44.7 µM (active); in [17], 38.8 µM (active). In addition, the Potency result in test [2], in test [4], in test [5], in test [10], in test [11] and in [12] was “inactive” throughout. In addition, the Potency result in test [13] was “inactive”.
In the case of `[O]=[Cr](=[O])([OH])[O][Cr](=[O])(=[O])[OH]`, the Potency in [1] is 8.71 µM (active) and 6.1 µM (active); in [2], 9.78 µM (active) and 13.7 µM (active); in test [3], 7.77 µM (active) and 15.3 µM (active); in test [5], 5.5 µM (active) and 4.85 µM (active); in [6], 8.71 µM (active) and 9.67 µM (active). Further, the Potency entry in test [4], in test [8], in test [9], in test [10], in [11] and in test [12] was “inactive” in each case. Further, the Potency result in [13], in [14], in [15], in [19] and in test [18] was “inactive” in each case. Further, the max activation in test [7] is -13.2% and 6.2%.
Turning to `ClCBr`, the Potency result in test [1], in test [2], in test [3], in [4], in test [5] and in test [6] was “inactive” each time. The Potency result in test [10], in test [11], in [12], in [13], in test [14] and in [15] was “inactive” each time. Besides, the Potency result in [16], in test [19] and in test [18] was “inactive” in each case.
Take `BrCC(Br)(Br)Br`: the Potency result in test [1], in test [2], in test [3], in [4], in test [5] and in test [6] was “inactive” in each case. For the same compound, the Potency entry in test [10], in test [11], in [12], in test [13], in test [14] and in test [15] was “inactive” each time. The Potency entry in [16], in [19], in test [17] and in test [18] was “inactive” in each case.
`[Cl][Hg][c]1ccccc1`: the Potency was 1.54 µM (active) in [1]; 486 nM (active) in test [3]; 12.2 µM (active) in test [5]; 0.796 µM (active) in [14]; 5.03 µM (active) in test [15]; 3.99 µM (active) in test [16]. For the same compound, the Potency in test [19] was 28.3 µM (active); in test [18] it was 8.94 µM (active). The Potency entry in [2], in test [4], in test [6], in [10], in test [11] and in [13] was “inactive” in each case.
